# Data from PubChem BioAssay AID1347071 (National Center for Advancing Translational Sciences (NCATS), 2019).
# Hit rate of the full screen: of about 410,000 compounds, about 260 (0.063%) were called active. Another 2% or so got no clear call; they are omitted. Calls come from the whole dose curve; as a rule, active = well fitted activation curve with a large enough effect; inconclusive = small, poorly fitted or top-dose-only effect; inactive = no such curve, though single readings can be large or run the other way. What follows is part of a selection rich in actives, with near analogues and random picks from the rest.
# Assay: qHTS for compounds that reverse cellular toxicity of Amyloid beta (A-beta) peptide in yeast: Primary Screen; note: nearly all actives have a fitted effect of over 55% in size
# Details: yeast expressing A-beta42, growth rescue, OD600, 48 h; series mostly up to 46.1 µM; growth rescue: at the top concentration
# From the text: The A-beta peptide is produced by the processing of the amyloid precursor protein (APP) by two proteases, beta and gamma secretases. […] A-beta42 is regarded as the most amyloidogenic form due to its hydrophobicity; however, precisely how A-beta42 induces neurotoxicity is unclear. To understand further this biology and its potential therapeutic implications for human neurodegenerative disease, a quantitative high-throughput screen for compounds that reverse the cellular toxicity of the A-beta peptide was developed. A yeast based screen was used because it recapitulates the salient feature of protein mis-folding disorder accurately. This cell-based phenotypic screen provides a significant, unbiased advantage by letting the compounds and models inform us which proteins or pathways are most relevant. The ideal chemical candidates would therefore have activity in both our primary yeast and secondary neuronal toxicity assays, as well as in mouse models. They will be valuable tools for dissecting diverse protein homeostasis pathologies and could potentially become the focus for future pre-clinical development. For this luminescence assay, inhibition of A-beta rescues the toxic effect in the yeast cell, resulting in increase of signals and the desired phenotype of "Activator". This screen is run against the Molecular Libraries Small Molecule Repository (MLSMR) and the NCGC Sytravon Library Collection.
# NIH Chemical Genomics Center [NCGC]
# NIH Molecular Libraries Probe Centers Network [MLPCN]
# Assay Submitter (PI): Susan Lindquist, Whitehead Institute, Massachusetts Institute of Technology
# [1] Vassar R,et al (1999). Beta-secretase cleavage of Alzheimer's amyloid precursor protein by the transmembrane aspartic protease BACE. Science. 286: 735-741.
# [2] Yan R, et al (1999). Membrane-anchored aspartyl protease with Alzheimer's disease beta-secretase activity. Nature. 402: 533-536.
# Two and a half microliter / well of yeast growth medium were dispensed in a 1536 assay plate. Compounds were pinned using the Kalypsys robotic system followed by addition of 2.5 uL / well yeast solution. The assay plates were incubated at 30 C. After 48 hr, the absorbance signal at 600 nm was obtained using the PerkinElmer ViewLux plate reader to assess yeast growth. The data was normalized to the positive control of an equimolar mixture of ferric chloride (FeCl3) and clioquinol and to the negative control DMSO.
Structure (SMILES),growth rescue,Potency
Cc1cccc(C)c1NC(=S)N(Cc1cccnc1)Cc1ccccc1Cl,17.9% (inactive),
CCS(=O)(=O)N1CCc2cc(C(=O)NCc3ccc(OC)cc3)ccc21,-14% (inactive),
CCc1ccc(NC(=O)c2nn(-c3ccc(C)cc3)c(=O)n(C)c2=O)cc1,-10.6% (inactive),
CCOc1ccc(-n2c(C)nc3c(cnn3-c3ccc(C)cc3)c2=O)cc1,6.45% (inactive),
CCOC(=O)c1ccc(N2C(=O)c3n[nH]c(-c4ccco4)c3C2c2ccc(O)cc2)cc1 (stereo not given),-17% (inactive),
CCc1cccc(NC(=O)Cn2nc(CC)n3c(cc4cc(C)ccc43)c2=O)c1,2.28% (inactive),
CCOC(=O)N1CCc2c(sc3c2c(=O)n(Cc2ccccc2)c(=O)n3CC(=O)Nc2cccc(C)c2)C1,1.66% (inactive),
CC(C)CC(=O)N/C(N)=N/c1nc2ccccc2s1,,11.2 µM (active)
COc1cc(C(=O)Nc2ccc(OCc3cc(=O)n4cc(C)sc4n3)cc2)cc(OC)c1OC,-12.8% (inactive),
CC(C)S(=O)(=O)c1oc(-c2ccc(F)cc2)nc1S(=O)(=O)c1ccc(F)cc1,-8.6% (inactive),
CNS(=O)(=O)c1ccc2c(c1)[nH]c(=S)n2C,1.96% (inactive),
CCCc1nc2c3ccccc3ccn2c1Cc1ccccc1C(F)(F)F,-73.2% (inactive),
Cn1c(=O)c2c(-c3ccccc3Br)n(Cc3ccccc3)cc2n(C)c1=O,-12.3% (inactive),
COc1ccc(Cn2c(C(=O)O)c(CNCc3cccc(OC)c3)c3ccc(C)cc32)cc1,-9.33% (inactive),
CCCn1c(=S)[nH]c2ccc(C(F)(F)F)cc21,31.8% (inactive),
CCOC(=O)c1cc(NC(=O)c2ccc(F)cc2)c(=O)n2c1oc1ccccc12,-10.2% (inactive),
COc1ccc(CCN2C(=O)c3oc4cc(C)cc(C)c4c(=O)c3C2c2ccccc2F)cc1OC (stereo not given),-7.53% (inactive),
COc1ccc(CN2CCc3nc(Nc4ccccc4)ncc3C2)c(OC)c1OC,4.24% (inactive),
COc1ccc(-c2cn3nc(N4CCCC(C(=O)NCCCOC(C)C)C4)sc3n2)cc1 (stereo not given),-9.82% (inactive),
COCCn1c(SCC(=O)c2cc(C)ccc2C)nc2cc(C(=O)NC3CCCC3)ccc2c1=O,-7.47% (inactive),

Structure (SMILES),growth rescue,Potency
CCn1cc(C(=O)N2CCN(c3cc(C)ccc3C)CC2)c(=O)c2cc(S(=O)(=O)N(C)C3CCCCC3)ccc21,4.49% (inactive),
CC1=C(C(=O)Nc2ccccc2Cl)C(c2cccs2)n2ncnc2N1 (stereo not given),-18.5% (inactive),
Cc1nn(-c2ccc(F)cc2)c(-n2cccc2)c1C(=O)N1CCN(c2ccccc2)CC1,-18.4% (inactive),
COc1ccc(N2CCN(C(=O)CSCc3nc(-c4ccccc4Cl)oc3C)CC2)cc1,-16.8% (inactive),
COc1cc(OC)c(NC(=O)c2nc(-c3ccncc3)no2)cc1Cl,-15.5% (inactive),
O=C(Nc1cc(Cl)cc(Cl)c1)c1ccc2c(c1)N(Cc1cccc(Cl)c1)C(=O)c1ccccc1S2=O (stereo not given),-1.8% (inactive),
CCn1c(CN2CCC(C)CC2)nc2cc(NC(=O)c3ccccc3[N+](=O)[O-])ccc21,0.862% (inactive),
CCOC(=O)c1cc2c(=O)n3ccccc3nc2n(CCCOC)c1=NC(=O)C(C)Oc1ccccc1 (stereo not given),-6.19% (inactive),
COc1cccc(-n2cc(C(=O)NCc3cccc(Cl)c3)c3ccccc3c2=O)c1,-6.71% (inactive),
CCCNC(=S)N1CCC(NC(=O)c2ccc(OC)cc2)CC1,-10.6% (inactive),
O=C(CSc1ccc([N+](=O)[O-])cn1)Nc1ccc(N2CCOCC2)c(Cl)c1,,22.4 µM (active)
COc1cc(CNCCSc2nnnn2C)ccc1OCc1ccc(Cl)cc1Cl,-20.7% (inactive),
CSc1nsc(SC)c1NC(=O)OC1CCCCC1,,4.47 µM (active)
CCCCOC(=O)CSc1ncnc2sc3c(c12)CCC(C)C3 (stereo not given),-2.39% (inactive),
CCOC(=O)c1nnn(CC(=O)NC(=O)Nc2ccccc2F)c1C(=O)OCC,-5.8% (inactive),
CCN1C(=O)c2ccccc2S(=O)c2ccc(C(=O)NCc3ccc(F)cc3)cc21 (stereo not given),16.3% (inactive),
N#Cc1ccc(-c2nc3c(Cl)cc(C(F)(F)F)cn3c2Cc2ccccc2C(F)(F)F)cc1,5.35% (inactive),
CCOc1ccc(NC(=O)CCC(=O)N2CC(C)Oc3ccc(C)cc32)cc1 (stereo not given),7.46% (inactive),
COc1ccc2cc(CNc3ccc(OC)c(OC)c3)c(=O)n(CC(=O)Nc3ccccc3F)c2c1,-11% (inactive),
CCn1c(CNC(=O)C23CC4CC(CC(C4)C2)C3)nnc1SCC(=O)Nc1ccc(OC)cc1,-8.21% (inactive),

Structure (SMILES),growth rescue,Potency
COc1ccc(CCNC(=O)c2cc3cccc4c3n2CC(C)S4)c(OC)c1OC (stereo not given),-11.1% (inactive),
COc1cccc(C(=O)NC2(C(F)(F)F)C(=O)Nc3c2c(=O)[nH]c(=O)n3-c2ccc(C)cc2)c1 (stereo not given),-11.2% (inactive),
CCCn1c2ccccc2c2cnn(CC(=O)N3CCCC(C(=O)OCC)C3)c(=O)c21 (stereo not given),13.4% (inactive),
Cc1cccc(Cn2c(CN3CCC(C(=O)NCc4ccccc4Cl)CC3)cc3ccccc32)c1,10.4% (inactive),
Cc1nn(C(C)C(=O)Nc2ccc(C(C)C)cc2)c(=O)c2c1sc1ccccc12 (stereo not given),17.1% (inactive),
COc1cccc(-c2cc(C(=O)Nc3ccc(C)cc3)[nH]n2)c1,-6.21% (inactive),
COc1ccccc1CN1CCC(CNC(=O)c2cnn(-c3ccccc3Cl)c2C2CCN(C(=O)OC(C)(C)C)CC2)CC1,12.1% (inactive),
CCc1ccc(NC(=O)CN2C(=O)C(c3ccccc3)=NC23CCCCCC3)cc1,-33.6% (inactive),
CC(Sc1oc(-c2ccco2)nc1S(=O)(=O)c1ccc(Br)cc1)c1ccccc1 (stereo not given),-9.26% (inactive),
COc1ccc(S(=O)(=O)N2CCN(C(=O)NC3CCCCC3)CC2)cc1,-11% (inactive),
CCC(=O)N1c2ccccc2CC1C(=O)N1CCN(c2ccccc2)CC1 (stereo not given),-3.88% (inactive),
O=c1cc(COc2cccc(C(F)(F)F)c2)nc2sc3c(n12)CCCC3,2.31% (inactive),
CC(C)(C)NC(=O)NC(=O)COC(=O)Cc1ccc(Cl)cc1Cl,,11.2 µM (active)
COc1ccc(Cn2ccn(CC(=O)Nc3cc(C)ccc3C)c(=O)c2=O)cc1,2.18% (inactive),
Cc1ccc(N2CCN(C(=O)CCc3c(C)nc4c(c3C)c(=O)n(C)c(=O)n4C)CC2)c(C)c1,-7.12% (inactive),
CCOC(=O)c1c(NC(=O)/C(C#N)=C/c2ccccc2)sc2c1CCC2,-4.42% (inactive),
CC1=C(c2ccc(C)cc2)S(=O)(=O)NC1=NCCCN1CCN(c2cc(C)ccc2C)CC1,7.63% (inactive),
Cc1c(Cl)cccc1NC(=S)N(Cc1ccccc1)Cc1cccnc1,10.9% (inactive),
CC1CCCN(S(=O)(=O)c2ccc3[nH]c(=O)cc(C(=O)NCCc4ccc(Cl)cc4)c3c2)C1 (stereo not given),-5.68% (inactive),
COc1ccc(-c2nn(CC(=O)NC3CCCC3)c3c2cnc2ccc(F)cc23)cc1,-2.71% (inactive),
